Bioassay records from PubChem.
Shiga inhibitor: Shiga toxin inhibition; hit rate 9.2% among 290,000; AID 2315; Vero cells, Shiga toxin protein synthesis inhibition reporter; inhibition, % at 38.7 µM; in the data active = inhibition mostly above about 28%, no sharp cut-off; inactive = mostly below about 43%; note: 0% is about no effect
Giardia FBPA inh: blocks Giardia fructose-bisphosphate aldolase activity | purified Giardia FBPA | Potency, µM (doses to about 59.6 µM), without a hit: at the top dose activity, negative = inhibition, hits mostly inhibitors | hit rate 0.71% among 290,000; note: potency is the fitted concentration of half-maximal effect; % is set by controls: 0 for no effect and ±100 for the full control effect; nearly all actives have a fitted effect of over 55% in size
Target sequence (A8B2U2 whole entry, looked up): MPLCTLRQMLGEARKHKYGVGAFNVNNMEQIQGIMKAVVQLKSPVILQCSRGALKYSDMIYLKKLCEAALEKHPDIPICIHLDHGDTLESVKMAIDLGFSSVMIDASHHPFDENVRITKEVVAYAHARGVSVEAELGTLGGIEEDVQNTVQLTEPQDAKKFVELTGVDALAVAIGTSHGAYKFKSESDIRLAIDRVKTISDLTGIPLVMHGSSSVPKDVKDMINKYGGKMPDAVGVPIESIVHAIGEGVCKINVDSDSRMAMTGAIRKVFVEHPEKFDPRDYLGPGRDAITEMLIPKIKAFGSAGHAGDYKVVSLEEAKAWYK
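40 nM FBPA preincubated 10 min at RT with compound (up to 57.5 uM final), then substrate plus GAPDH/TPI/NAD/arsenate coupling and diaphorase/resazurin added. Fluorescence read after 20 min at RT, 525/598 nm.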
LmPK inhibitor: inhibitors of Leishmania mexicana pyruvate kinase; Q27686; purified LmPK, Kinase-Glo ATP luminescence, 1 h; Potency, µM (doses to about 57.5 µM), inactives show at the top dose activity change, negative = inhibition, actives largely listed as inhibitors; hit rate 0.37% among 290,000; note: potency is the fitted concentration of half-maximal effect; % is set by controls: 0 for no effect and ±100 for the full control effect
Target sequence (Q27686 whole entry, looked up): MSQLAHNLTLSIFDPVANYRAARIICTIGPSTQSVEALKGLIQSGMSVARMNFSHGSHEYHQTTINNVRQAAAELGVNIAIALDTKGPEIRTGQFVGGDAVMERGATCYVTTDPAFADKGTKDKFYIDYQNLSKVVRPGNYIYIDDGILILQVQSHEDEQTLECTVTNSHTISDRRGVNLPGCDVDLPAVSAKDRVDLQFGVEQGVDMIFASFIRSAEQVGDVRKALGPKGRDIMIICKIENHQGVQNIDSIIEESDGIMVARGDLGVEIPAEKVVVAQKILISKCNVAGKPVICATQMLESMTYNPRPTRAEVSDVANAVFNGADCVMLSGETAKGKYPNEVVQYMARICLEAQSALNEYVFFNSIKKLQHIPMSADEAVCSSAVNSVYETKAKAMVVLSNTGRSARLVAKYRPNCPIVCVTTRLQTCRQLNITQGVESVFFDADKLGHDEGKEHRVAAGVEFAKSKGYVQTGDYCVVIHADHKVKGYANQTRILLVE
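Kinase-Glo luminescence read after 1 h RT reaction of 0.1 nM LmPK with 0.5 mM PEP and 0.1 mM ADP. Activity scaled between uninhibited and enzyme-free controls.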
Cycloheximide cs: affects cycloheximide protein synthesis inhibition readout, counter-screen; max response, %; hit rate 12% among 300,000; AID 2314; cell reporter, cycloheximide protein synthesis inhibition counterscreen; in the data active = max response mostly above about 13%, no sharp cut-off; inactive = mostly below about 14%; note: read at 38.3 µM for the half of the compounds with a filed dose; 0% is about no effect
RE007 growth inh: less growth of the S. pombe RE007 Vpr strain; Potency, µM (top dose mostly 92.2 µM), for the others: at the highest dose activity change, negative = less growth, actives largely listed as inhibitors; hit rate 0.21% among 360,000; S. pombe RE007 Vpr strain, BacTiter-Glo ATP luminescence, 24 h; AID 651644; active = well fitted falling curve with a large enough effect; inconclusive = small, poorly fitted or top-dose-only effect; inactive = no such curve, though single readings can be large or run the other way; note: potency is the fitted concentration of half-maximal effect; % is set by controls: 0 for no effect and ±100 for the full control effect; nearly all actives have a fitted effect of over 50% in size
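Fission yeast RE007 carrying one integrated HIV-1 vpr copy, seeded at OD 0.01 in PMG+AL medium with 23 nL pinned compound. Grown 24 h at 30 degrees; viability read by BacTiter-Glo luminescence after 5 min.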
TbPYK inhibitor: blocks Trypanosoma brucei pyruvate kinase; Q57TT1; TbPYK enzyme, Kinase-Glo Plus ATP luminescence, 45 min; Potency, µM (highest dose often 76.8 µM), without a hit: at the top dose activity, negative = inhibition, most hits filed as inhibitors; hit rate 0.12% among 410,000; AID 624173; note: potency is the fitted concentration of half-maximal effect; % is set by controls: 0 for no effect and ±100 for the full control effect; nearly all actives have a fitted effect of over 50% in size
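Screened from lowest to highest concentration, compounds were pinned into TbPYK/substrate mixtures, and ADP (130 uM final) was added. Plates sat at room temperature for 45 min prior to Kinase-Glo Plus detection by luminescence.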
Active calls of the source: *; ? = inconclusive; · = no result given. The sample as a whole holds a higher share of hits than the screen did. Unless noted, calls come from the whole dose curve; as a rule, active = well fitted curve in the direction sought with a large enough effect; inconclusive = small, poorly fitted or top-dose-only effect, or another doubt; inactive = no such curve, though single readings can be large; an effect the other way counts as inactive or inconclusive.

SMILES | Shiga inhibitor | Giardia FBPA inh | LmPK inhibitor | Cycloheximide cs | RE007 growth inh | TbPYK inhibitor
Cc1ccnc(NCc2ccc(Br)cc2)c1 | 34.6* | 9.9% | -2.5% | 38.4* | -9.1% | -13.5%
CCC(=O)c1ccc(OCCN2CCOCC2)cc1 | 21.2 | 2.6% | 4.1% | 10.7 | -11.1% | 6.7%
CCCCC[C@H](O)/C=C/[C@@H]1[C@H]2C/C(=C/CCCC(=O)O)C[C@H]2C[C@H]1O | · | 0.8% | · | · | · | ·
Cc1ccccc1Nc1nc(NCc2ccco2)c2ccccc2n1 | 48.9 | 0.8% | -1.1% | 19.4* | -12.1% | -0.5%
O=[N+]([O-])c1cccc(/C=N/N2CCN(c3ccccn3)CC2)c1 | 1.0 | -5.0% | -6.1% | 15.3* | 9.5% | -5.2%
FC(F)Oc1ccc(-c2csc(NNC3=NCCCCC3)n2)cc1 | 34.7 | ? | -4.5% | 21.3* | -7.6% | -21.4%
CCOC(=O)c1cnc(Nc2ccccc2)nc1C(F)(F)F | 92.0* | -3.2% | 5.4% | 35.9* | -24.3% | 0.0%
CC1(C)N=C(N)N=C(N)N1c1ccc(Cl)cc1 | · | · | · | · | · | 0.5%
O=C(O)c1cc(-c2ccco2)nc2ccccc12 | -24.8 | ? | 12.3% | -2.0 | -19.3% | ?
Cc1ccc(C(=O)/C=C2/NC(=O)CS2)cc1 | 45.0* | -1.1% | -9.9% | 24.8* | -7.4% | -1.8%
COc1ccc(Cc2nnc(NC(=O)C3CCCO3)s2)cc1 (configuration not stated) | 48.6 | -0.8% | 1.5% | 23.7* | 4.1% | 2.2%
S=C(NCCc1ccccc1)Nc1ccc(Cl)cc1Cl | 60.8* | 5.5% | -1.4% | 34.4* | ? | 0.3%
Nc1c(C(=O)N2CCCC2)sc2nc(-c3ccccc3)ccc12 | 75.2* | -4.0% | 1.3% | 38.8* | -12.3% | -7.5%
CCCCOC(=O)NC(NCC(O)c1ccccc1)(C(F)(F)F)C(F)(F)F (configuration not stated) | -19.8 | -5.1% | 1.2% | -2.4 | 12.1% | 3.1%
c1ccc2cc3[nH]c(CN4CCOCC4)nc3cc2c1 | 34.6* | 0.2% | 0.4% | 17.3* | 7.3% | 7.8%
O=C(Nc1ccon1)Nc1ccc(Cl)cc1Cl | 41.7* | -4.7% | -5.5% | 24.5* | 7.3% | 5.5%
CCOC(=O)C1=CCN(S(C)(=O)=O)C1c1ccc(C)cc1 (configuration not stated) | · | · | · | · | 10.3% | -1.3%
N#Cc1c(N)sc2c1CCCCCC2 | -12.6 | -18.0% | -0.8% | -7.9 | -9.8% | -16.6%
O=S(=O)(c1ccc2ccccc2c1)n1nc(-c2ccco2)nc1NCc1cccc(Cl)c1 | · | · | · | · | · | 4.0%
CC1(C#CC[N+]2(C)CCCCC2)CCC2C(O1)c1ccccc1OC2(C)C (configuration not stated) | -16.7 | ? | -3.6% | -6.2 | -19.9% | -3.0%
CC(C)C[C@H](NC(=O)[C@H](Cc1c[nH]c2ccccc12)NC(=O)[C@H](CCCCN)NC(=O)CNC(=O)[C@H](CC(C)C)NC(=O)[C@H](CO)NC(=O)[C@@H](N)Cc1cnc[nH]1)C(=O)NCC(=O)N[C@@H](Cc1cnc[nH]1)C(=O)N1CCC[C@H]1C(=O)N[C@@H](CC(=O)O)C(=O)N[C@@H](CCCCN)C(=O)N[C@@H](Cc1ccccc1)C(=O)O | -3.3 | -0.1% | · | -3.8 | · | ·
O=C(Nc1ccc(OC(F)(F)C(F)F)c(NC(=O)c2ccc(F)cc2)c1)c1ccc(F)cc1 | · | · | · | · | 9.7% | -5.8%
COc1ccc(C(=O)Nc2ccc(C(=O)N3CCCC3)cc2)cc1[N+](=O)[O-] | 12.4 | -4.7% | -3.8% | -0.4 | -1.1% | 6.8%
Cc1nc2ccc(NC(=O)CCC3CCCC3)cc2s1 | 96.8* | 1.6% | 0.4% | 45.1* | -10.6% | -4.6%
O=C(c1ccccc1)C1CC1c1ccccc1 (configuration not stated) | · | · | · | · | 17.8µM* | 2.6%
SMILES | Shiga inhibitor | Giardia FBPA inh | LmPK inhibitor | Cycloheximide cs | RE007 growth inh | TbPYK inhibitor
COc1ccccc1CNC(=O)C1CCC(=O)N(CCCN2CCCC2=O)C1 (configuration not stated) | -5.9 | 6.8% | 0.3% | -3.5 | 11.2% | 1.5%
COc1ccc(C(C)C)cc1S(=O)(=O)NCCc1c(C)[nH]c2ccc(C)cc12 | · | · | · | · | · | -5.4%
CCC(NC(=O)c1cc(COc2ccc(Cl)cc2OC)on1)c1ccncc1 (configuration not stated) | 76.5* | · | 0.9% | 37.9* | -5.3% | 0.9%
Oc1ccccc1CNc1nc2ccccc2n1CCN1CCCCC1 | 12.6 | -3.5% | 0.8% | 8.3 | -4.2% | -1.8%
N#CC1=C2C=Cc3ccccc3N2CCCC1=O | 45.1* | -11.7% | -27.5% | 33.0* | -16.6% | -3.3%
C=CCNCCCCOc1ccc(OCc2ccccc2)cc1 | 59.6* | ? | -6.7% | 47.9* | -5.9% | 5.2%
CCN(CC)S(=O)(=O)c1cccc(C(=O)N[C@H](C(=O)Nc2nc3ccccc3s2)C(C)C)c1 | 19.4 | -1.7% | -0.7% | 16.7* | 2.6% | -2.5%
Cc1ccccc1SC1CCN(Cc2nc(C3CC3)no2)CC1 | 25.2 | -0.6% | 5.1% | 19.3* | -3.3% | -9.6%
O=c1[nH]c(N/N=C\c2ccc(F)cc2)nc2ccccc12 | 80.2* | -4.9% | -1.2% | 34.1* | -6.1% | -6.3%
O=C(O)c1cc(NC(=O)c2ccc(Br)cc2)cc(NC(=O)c2ccc(Br)cc2)c1 | -5.9 | 14.4% | -9.3% | -2.8 | 2.3% | -1.4%
COc1ccc(C2Nc3ccccc3NC3=C2C(=O)CC(C)(C)C3)cc1 (configuration not stated) | 84.4* | -1.0% | 2.2% | 48.0* | -6.4% | 30.3%
CSc1ccccc1-c1nnc(-c2ccc(C)cc2)o1 | 143.3* | -12.3% | -7.5% | 39.2* | ? | -1.2%
COc1ccc(-n2nc(C(=O)NCC(=O)N3CCN(c4ccccn4)CC3)c3ccccc3c2=O)cc1 | 21.3 | -0.3% | 8.8% | 11.4 | -10.1% | -1.4%
Cc1ccc(NC(=O)c2cncc(Br)c2)c(O)c1 | 66.2* | 0.4% | -3.4% | 35.2* | -17.8% | 2.3%
Cn1cc(S(=O)(=O)N2CCNCC2)cc1C(N)=O | · | · | · | · | -4.8% | 1.0%
COc1ccc(OC)c(S(=O)(=O)Nc2cccc(-c3ccc(N4CCCCC4)nn3)c2)c1 | · | · | · | · | · | 5.5%
Cc1ccc(NC(=S)N2CCCC(O)C2)cc1 (configuration not stated) | 69.4* | -4.2% | 2.1% | 20.3* | -3.6% | 0.1%
CNC(=O)N/N=C(\N)c1ccccn1 | 36.9 | ? | -3.9% | 18.8* | 1.4% | 0.2%
N#Cc1cc2c(N)c(C(=O)Nc3ccccc3)sc2nc1N | 90.2* | ? | 2.7% | 36.4* | · | ·
CCCCCC(=O)N1C[C@@H](O)[C@H](n2cc(-c3ccc(F)cc3)nn2)C[C@@H]1c1ccccc1 | · | · | · | · | 13.9% | 5.1%
CCOc1cccc(OCCNC2CCCC2)c1 | 1.2 | ? | 3.0% | -2.6 | 8.6% | -12.9%
COc1ccc(CNC(=O)C2(c3cccs3)CCOCC2)cc1 | · | · | · | · | · | -4.7%
O=C(C1CC(c2ccc(F)cc2)=NO1)N1CCCCC1 (configuration not stated) | 60.6* | -4.8% | -6.8% | 25.9* | -15.8% | 4.4%
Cc1cc(C)nc(NC(=O)c2ccc(C)o2)n1 | -3.7 | · | -4.6% | -2.4 | -6.3% | 0.9%
CCOC(=O)N/N=C/C=C/c1ccccc1 | 60.3* | -4.1% | -2.4% | 61.3* | 2.3% | 6.1%
O=C(Nc1ccncc1)c1ccc2ncsc2c1 | · | · | · | · | 0.0% | -2.4%
